Among the test systems are NCI-H23 lung; NCI-H226 lung; NCI-H322M lung; HOP-62 NSCLC; NCI-H460 lung; HOP-92 NSCLC; NCI-H522 lung; A549/ATCC NSCLC; 786-0 renal; COLO 205 colon.
Holding throughout (assay): NCI-60 one-dose screen, 48 h (100 = growth as untreated, 0 = no growth, -100 = all killed)
Common to all, as to conditions: 10 µM unless noted

The panel holds about 83,000 compounds, 20% with a hit somewhere; the sample as a whole holds those more often.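 Plates (96-well) were seeded with cells, treated with compound at one concentration, and incubated for 48 hours before percent growth was determined.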 Unmarked numbers belong to inactive results. The source made the active and inactive calls. How the source made its calls: active means growth percent below 10; inactive means the rest.

Consider `CN(CCO)c1ccc(N2Cc3ccccc3OC3=C2C(=O)c2c(O)ccc(O)c2C3=O)cn1`, for which the growth in the experiment on NCI-H23 lung is -66.5% (active); in the experiment with NCI-H226 lung it was 0.236% (active); in the experiment on NCI-H322M lung, -0.583% (active); in the experiment on HOP-62 NSCLC, -46.3% (active); in the experiment on NCI-H460 lung it was -51.2% (active); in the experiment with HOP-92 NSCLC, -71.9% (active). The growth with NCI-H522 lung was -49.8% (active); with A549/ATCC NSCLC, -18.9% (active); in the experiment with 786-0 renal, -91.2% (active); in the experiment on COLO 205 colon it was -81.8% (active).
As for `Fc1cnccc1-c1nc2ccc3[nH]ncc3c2c2c1CCCC2`, the growth was 31.9% with NCI-H23 lung; 30% with NCI-H226 lung; 29.5% with NCI-H322M lung; 21% in the experiment with HOP-62 NSCLC; 25.8% with NCI-H460 lung; 40.7% in the experiment with HOP-92 NSCLC. Besides, the growth is 18.8% in the experiment with NCI-H522 lung, 14.6% in the experiment on A549/ATCC NSCLC, 28.1% in the experiment with 786-0 renal and 17.6% in the experiment on COLO 205 colon.
With `CC(=O)c1cccc(Nc2ncnc3ccc(NC(=O)c4ccco4)cc23)c1`, the growth with NCI-H23 lung was 88.7%; with NCI-H226 lung it was 87.6%; in the experiment on NCI-H322M lung it was 102%; with HOP-62 NSCLC it was 113%; in the experiment with NCI-H460 lung, 96.1%; in the experiment on HOP-92 NSCLC, 71.7%. The growth with NCI-H522 lung is 83.3%; in the experiment with A549/ATCC NSCLC it was 90.4%; with 786-0 renal it was 89.5%; with COLO 205 colon, 98.5%.
In the case of `CCOC(=O)C1=C(C)NC(SCc2nnc(-c3ccc(Cl)cc3)o2)=NC1c1ccc(Br)cc1` (stereo not given), the growth in the experiment with NCI-H23 lung was 75.7%; with NCI-H226 lung, 78.9%; in the experiment on NCI-H322M lung, 86.4%; with HOP-62 NSCLC, 86.9%; in the experiment with NCI-H460 lung, 80.4%; with HOP-92 NSCLC, 57.8%. Further, the growth with NCI-H522 lung is 67.6%; with A549/ATCC NSCLC, 62.4%; with 786-0 renal, 84.9%; with COLO 205 colon, 77.6%.
Turning to `CCCCCCCCCCCCCCCCOc1ccc(S(=O)(=O)N(C)C)cc1[N+](=O)[O-]`, the growth with NCI-H23 lung is 97.4%; in the experiment with NCI-H226 lung, 104%; in the experiment on NCI-H322M lung it was 103%; in the experiment with HOP-62 NSCLC it was 49.2%; in the experiment on NCI-H460 lung, 118%; in the experiment on HOP-92 NSCLC, 46.2%. Further, the growth was 94.5% with NCI-H522 lung, 98.7% in the experiment on A549/ATCC NSCLC, 67.3% in the experiment with 786-0 renal and 114% in the experiment with COLO 205 colon.
Regarding `CC(C)c1[nH]ncc1-c1nc2ccc3[nH]ncc3c2c2c1CCCC2`, the growth in the experiment on NCI-H23 lung is 32.7%; in the experiment with NCI-H226 lung it was 35.5%; with NCI-H322M lung it was 39.7%; with HOP-62 NSCLC it was 30.5%; in the experiment with NCI-H460 lung, 16.1%; in the experiment on HOP-92 NSCLC it was 58.5%. Also, the growth is 41% with NCI-H522 lung, 13.9% in the experiment on A549/ATCC NSCLC, 23.2% in the experiment with 786-0 renal and 7.79% (active) in the experiment with COLO 205 colon.
For the molecule `COc1ccc2[nH]cc(/C=C3\C(=O)Nc4ccccc43)c2c1`, the growth was 42.3% with NCI-H23 lung; 62.1% with NCI-H226 lung; 37.8% with NCI-H322M lung; 28.8% in the experiment on HOP-62 NSCLC; 26% with NCI-H460 lung; 31.3% with HOP-92 NSCLC. Also, the growth was 17.5% with NCI-H522 lung, 26.5% with A549/ATCC NSCLC, 53.8% in the experiment with 786-0 renal and 40.6% in the experiment on COLO 205 colon.
In the case of `CCN(CC)CCCCCCCNc1cc(OC)cc2c(C)ccnc12`, the growth with NCI-H23 lung was 87.6%; in the experiment with NCI-H226 lung, 86.6%; in the experiment on NCI-H322M lung, 94.8%; in the experiment with HOP-62 NSCLC it was 93.3%; with NCI-H460 lung, 85.2%; in the experiment on HOP-92 NSCLC it was 57.5%. The growth with NCI-H522 lung is 71.4%; with A549/ATCC NSCLC it was 94.7%; in the experiment on 786-0 renal it was 80.8%; with COLO 205 colon, 72.9%.
Turning to `O=C1C2=C(C(=O)c3c(O)ccc(O)c31)N(c1ccc(N3CCOCC3)nc1)Cc1ccccc1O2`, the growth was -33.8% (active) in the experiment with NCI-H23 lung; 0% (active) in the experiment with NCI-H226 lung; -14.6% (active) in the experiment on NCI-H322M lung; -13% (active) in the experiment on HOP-62 NSCLC; -32.6% (active) in the experiment with NCI-H460 lung; -66.1% (active) in the experiment with HOP-92 NSCLC. Besides, the growth in the experiment on NCI-H522 lung is -47.3% (active); with A549/ATCC NSCLC, -23.2% (active); in the experiment on 786-0 renal, -83.7% (active); in the experiment with COLO 205 colon it was -67.5% (active).
With `COCCn1c(Nc2ccc(C(=O)NO)cc2)nc2ccccc21`, the growth was 72.8% with NCI-H23 lung; 89.6% with NCI-H226 lung; 76.5% in the experiment with NCI-H322M lung; 74.8% in the experiment with HOP-62 NSCLC; 56.7% with NCI-H460 lung; 27.7% in the experiment with HOP-92 NSCLC. For the same molecule, the growth in the experiment on NCI-H522 lung is 30.9%; with A549/ATCC NSCLC, 69.2%; with 786-0 renal, 84.4%; in the experiment with COLO 205 colon, 50.7%.

These data come from PubChem BioAssay (NCI).
